Of roughly 7,900 targets only a part is listed; those with a hit were picked by preference. About 0.6% of all pairs of compound and target were hits.
Assays:
Experiment in all cases: log2 fold change, soluble protein after heating vs DMSO (PISA); higher = thermal stabilisation; K562 cells, 10 uM, 30 min; active = over 0.2 and 3.5 SD of the protein, either way, in both replicates (recomputed)
[1] = compound: COC1=CC=C(C=C1)CN2C=CC3=C2C=C(C=C3)C(=O)NO
Outline: (§1)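 Values are thermal stability changes relative to control samples and are taken from duplicates. They are stated as log2 fold changes. Before quantification by TMTpro 16plex LC-MS/MS with equalised channel sums, K562 cells at 2×10^6 cells/mL were treated with 10 μM compound for 30 min, heated in aliquots for 3 min across 48°C-58°C, pooled, extracted in PBS with 0.5% NP-40 at 4°C, and centrifuged at 21,000xg for 90 min to give the soluble supernatant.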

filanesib = compound: CON(C)C(=O)N1N=C(c2cc(F)ccc2F)S[C@@]1(CCCN)c1ccccc1 [filanesib]
Outline: as §1

zotarolimus = compound: CO[C@H]1C[C@@H]2CC[C@@H](C)[C@@](O)(O2)C(=O)C(=O)N2CCCC[C@H]2C(=O)O[C@H]([C@H](C)C[C@@H]2CC[C@H](n3cnnn3)[C@H](OC)C2)CC(=O)[C@H](C)/C=C(\C)[C@@H](O)[C@@H](OC)C(=O)[C@H](C)C[C@H](C)/C=C/C=C/C=C/1C [zotarolimus]
Outline: as §1

idasanutlin = compound: COc1cc(C(=O)O)ccc1NC(=O)[C@@H]1N[C@@H](CC(C)(C)C)[C@](C#N)(c2ccc(Cl)cc2F)[C@H]1c1cccc(Cl)c1F [idasanutlin]
Outline: as §1

alisertib = compound: COc1cc(Nc2ncc3c(n2)-c2ccc(Cl)cc2C(c2c(F)cccc2OC)=NC3)ccc1C(=O)O [alisertib]
Outline: as §1

[2] = compound: COc1cc2nc(-c3cc(F)ccc3O)nc(N[C@@H]3CNC[C@H]3C(C)(C)O)c2cc1OC
Outline: as §1

gefitinib = compound: COc1cc2ncnc(Nc3ccc(F)c(Cl)c3)c2cc1OCCCN1CCOCC1 [gefitinib]
Outline: as §1

[3] = compound: COc1cccc2cc(-c3nc([C@H]4CC[C@H](C(=O)O)CC4)n4ncnc(N)c34)[nH]c12
Outline: as §1

lapatinib = compound: CS(=O)(=O)CCNCc1ccc(-c2ccc3ncnc(Nc4ccc(OCc5cccc(F)c5)c(Cl)c4)c3c2)o1 [lapatinib]
Outline: as §1

pictilisib = compound: CS(=O)(=O)N1CCN(Cc2cc3nc(-c4cccc5[nH]ncc45)nc(N4CCOCC4)c3s2)CC1 [pictilisib]
Outline: as §1

[4] = compound: CS(=O)(=O)c1ccc(-c2cnc(N)c(C(=O)Nc3ccccc3)n2)cc1
Outline: as §1

crizotinib = compound: C[C@@H](Oc1cc(-c2cnn(C3CCNCC3)c2)cnc1N)c1c(Cl)ccc(F)c1Cl [crizotinib]
Outline: as §1

[5] = compound: C[C@@H]1COCCN1C2=NC(=NC(=C2)C3(CC3)S(=O)(=O)C)C4=C5C=CNC5=CC=C4
Outline: as §1

[6] = compound: C[C@H](C1=CC=C(C=C1)C(=O)NC2=C3C=CNC3=NC=C2)N
Outline: as §1

duvelisib = compound: C[C@H](Nc1ncnc2nc[nH]c12)c1cc2cccc(Cl)c2c(=O)n1-c1ccccc1 [duvelisib]
Outline: as §1

gandotinib = compound: Cc1cc(Nc2cc(CN3CCOCC3)c3nc(C)c(Cc4ccc(Cl)cc4F)n3n2)n[nH]1 [gandotinib]
Outline: as §1

tozasertib = compound: Cc1cc(Nc2cc(N3CCN(C)CC3)nc(Sc3ccc(NC(=O)C4CC4)cc3)n2)n[nH]1 [tozasertib]
Outline: as §1

[7] = compound: Cc1cc(SCc2sc(-c3ccc(C(F)(F)F)cc3)nc2C)ccc1OCC(=O)O
Outline: as §1

doramapimod = compound: Cc1ccc(-n2nc(C(C)(C)C)cc2NC(=O)Nc2ccc(OCCN3CCOCC3)c3ccccc23)cc1 [doramapimod]
Outline: as §1

ispinesib = compound: Cc1ccc(C(=O)N(CCCN)[C@@H](c2nc3cc(Cl)ccc3c(=O)n2Cc2ccccc2)C(C)C)cc1 [ispinesib]
Outline: as §1

Measured: log2 fold change

NFE2 (UniProt Q16621)
Chain of UniProt Q16621 (Q16621 whole entry, looked up): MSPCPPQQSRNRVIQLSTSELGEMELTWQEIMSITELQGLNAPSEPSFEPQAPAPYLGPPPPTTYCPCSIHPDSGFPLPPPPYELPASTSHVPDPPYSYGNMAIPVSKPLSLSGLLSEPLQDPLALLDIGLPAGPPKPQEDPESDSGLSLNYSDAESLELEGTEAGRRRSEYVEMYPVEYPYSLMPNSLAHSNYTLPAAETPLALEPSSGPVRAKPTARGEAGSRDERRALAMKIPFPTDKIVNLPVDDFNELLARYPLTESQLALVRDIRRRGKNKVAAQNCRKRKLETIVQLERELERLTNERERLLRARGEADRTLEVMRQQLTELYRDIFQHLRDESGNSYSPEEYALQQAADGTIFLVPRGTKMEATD
inactive: [1] 0.135 | filanesib 0 | zotarolimus 0.146 | idasanutlin 0.023 | alisertib -0.056 | [2] -0.032 | gefitinib -0.008 | [3] 0.014 | lapatinib 0.007 | pictilisib 0.05 | [4] -0.006 | crizotinib -0.052 | [5] -0.001 | [6] -0.031 | duvelisib 0.008 | gandotinib -0.091 | tozasertib 0.077 | [7] -0.015 | doramapimod 0.049 | ispinesib 0.033

NCAPH (UniProt Q15003)
Chain of UniProt Q15003 (Q15003 whole entry, looked up): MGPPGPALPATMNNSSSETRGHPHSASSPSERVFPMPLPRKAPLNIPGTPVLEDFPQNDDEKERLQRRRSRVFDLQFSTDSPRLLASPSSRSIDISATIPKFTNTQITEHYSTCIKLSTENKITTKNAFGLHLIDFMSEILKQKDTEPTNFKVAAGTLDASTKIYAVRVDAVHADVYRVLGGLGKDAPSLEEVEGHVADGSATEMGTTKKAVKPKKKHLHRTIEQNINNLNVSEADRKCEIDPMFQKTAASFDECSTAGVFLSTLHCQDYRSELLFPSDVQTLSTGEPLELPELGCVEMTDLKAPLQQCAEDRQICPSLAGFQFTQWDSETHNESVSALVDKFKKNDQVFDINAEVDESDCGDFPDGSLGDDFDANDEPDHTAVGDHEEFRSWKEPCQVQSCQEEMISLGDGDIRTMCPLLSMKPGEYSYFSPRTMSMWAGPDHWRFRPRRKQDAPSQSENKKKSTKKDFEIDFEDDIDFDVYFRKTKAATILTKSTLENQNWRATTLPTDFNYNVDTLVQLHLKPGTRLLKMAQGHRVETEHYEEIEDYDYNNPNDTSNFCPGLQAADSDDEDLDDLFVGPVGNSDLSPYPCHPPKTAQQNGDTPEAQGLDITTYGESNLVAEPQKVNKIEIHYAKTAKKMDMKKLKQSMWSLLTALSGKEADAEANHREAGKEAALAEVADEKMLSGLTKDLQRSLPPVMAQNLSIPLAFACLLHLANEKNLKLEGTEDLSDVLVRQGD
inactive: [1] -0.03 | filanesib 0.018 | zotarolimus 0.024 | idasanutlin -0.046 | alisertib 0.016 | [2] 0.092 | gefitinib 0 | [3] -0.065 | lapatinib -0.021 | pictilisib 0.062 | [4] 0.049 | crizotinib 0.013 | [5] -0.017 | [6] 0.072 | duvelisib 0.024 | gandotinib -0.11 | tozasertib 0.102 | [7] 0.081 | doramapimod 0.006 | ispinesib -0.064

NOL7 (UniProt Q9UMY1)
Chain of UniProt Q9UMY1 (Q9UMY1 whole entry, looked up): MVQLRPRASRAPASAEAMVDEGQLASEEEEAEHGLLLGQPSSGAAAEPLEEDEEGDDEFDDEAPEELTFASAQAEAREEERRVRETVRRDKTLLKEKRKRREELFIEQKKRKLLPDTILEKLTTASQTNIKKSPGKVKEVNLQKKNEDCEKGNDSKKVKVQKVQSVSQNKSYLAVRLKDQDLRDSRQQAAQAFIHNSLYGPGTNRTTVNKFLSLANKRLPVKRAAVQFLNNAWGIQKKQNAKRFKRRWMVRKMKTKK
inactive: [1] -0.089 | filanesib 0.524 | zotarolimus -0.024 | idasanutlin 0.157 | alisertib -0.119 | [2] -0.086 | gefitinib -0.006 | [3] -0.142 | lapatinib 0.169 | pictilisib -0.095 | [4] -0.054 | crizotinib 0.065 | [5] -0.661 | [6] 0.415 | duvelisib -0.201 | gandotinib 0.124 | tozasertib -0.001 | [7] 0.003 | doramapimod 0.187 | ispinesib -0.052

OAT (UniProt P04181)
Chain of UniProt P04181 (P04181 whole entry, looked up): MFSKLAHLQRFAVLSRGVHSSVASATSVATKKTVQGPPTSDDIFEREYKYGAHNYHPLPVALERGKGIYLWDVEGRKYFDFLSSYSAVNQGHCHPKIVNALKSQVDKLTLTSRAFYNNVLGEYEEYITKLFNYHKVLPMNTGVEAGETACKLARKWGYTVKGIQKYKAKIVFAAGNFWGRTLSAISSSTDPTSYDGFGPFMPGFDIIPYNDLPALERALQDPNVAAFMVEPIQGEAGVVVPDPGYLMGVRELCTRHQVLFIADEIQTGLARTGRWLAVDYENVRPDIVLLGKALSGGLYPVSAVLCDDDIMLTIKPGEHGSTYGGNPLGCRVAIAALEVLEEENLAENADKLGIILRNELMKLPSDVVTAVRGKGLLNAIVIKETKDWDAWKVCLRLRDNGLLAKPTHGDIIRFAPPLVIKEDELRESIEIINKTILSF
active: ispinesib -0.233
inactive: [1] -0.028 | filanesib -0.183 | zotarolimus 0.03 | idasanutlin -0.054 | alisertib -0.025 | [2] -0.095 | gefitinib 0.011 | [3] 0.004 | lapatinib -0.076 | pictilisib 0.12 | [4] -0.003 | crizotinib -0.123 | [5] 0.053 | [6] -0.083 | duvelisib 0.032 | gandotinib -0.03 | tozasertib -0.102 | [7] 0.018 | doramapimod 0.037

NACC1 (UniProt Q96RE7)
Chain of UniProt Q96RE7 (Q96RE7 whole entry, looked up): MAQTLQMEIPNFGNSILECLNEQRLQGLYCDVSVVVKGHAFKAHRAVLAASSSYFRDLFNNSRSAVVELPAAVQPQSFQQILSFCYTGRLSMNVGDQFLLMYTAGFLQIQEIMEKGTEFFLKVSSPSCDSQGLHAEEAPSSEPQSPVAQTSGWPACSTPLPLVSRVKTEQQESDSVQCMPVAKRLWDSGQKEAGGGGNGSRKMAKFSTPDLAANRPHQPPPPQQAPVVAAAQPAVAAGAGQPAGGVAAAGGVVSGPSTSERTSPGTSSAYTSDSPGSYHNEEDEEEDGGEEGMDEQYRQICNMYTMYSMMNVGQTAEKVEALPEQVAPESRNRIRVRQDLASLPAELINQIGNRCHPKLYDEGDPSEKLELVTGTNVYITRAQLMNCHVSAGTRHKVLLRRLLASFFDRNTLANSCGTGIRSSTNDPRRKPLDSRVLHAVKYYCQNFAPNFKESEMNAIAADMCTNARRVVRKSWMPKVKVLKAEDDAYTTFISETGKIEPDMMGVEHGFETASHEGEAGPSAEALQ
inactive: [1] 0.009 | filanesib -0.116 | zotarolimus 0.103 | idasanutlin 0.02 | alisertib 0.016 | [2] -0.198 | gefitinib 0.021 | [3] 0.024 | lapatinib -0.031 | pictilisib -0.034 | [4] 0 | crizotinib 0.005 | [5] 0.082 | [6] -0.03 | duvelisib 0.103 | gandotinib -0.129 | tozasertib 0.161 | [7] 0.152 | doramapimod -0.064 | ispinesib -0.019

NPEPPS (UniProt P55786)
Chain of UniProt P55786 (P55786 whole entry, looked up): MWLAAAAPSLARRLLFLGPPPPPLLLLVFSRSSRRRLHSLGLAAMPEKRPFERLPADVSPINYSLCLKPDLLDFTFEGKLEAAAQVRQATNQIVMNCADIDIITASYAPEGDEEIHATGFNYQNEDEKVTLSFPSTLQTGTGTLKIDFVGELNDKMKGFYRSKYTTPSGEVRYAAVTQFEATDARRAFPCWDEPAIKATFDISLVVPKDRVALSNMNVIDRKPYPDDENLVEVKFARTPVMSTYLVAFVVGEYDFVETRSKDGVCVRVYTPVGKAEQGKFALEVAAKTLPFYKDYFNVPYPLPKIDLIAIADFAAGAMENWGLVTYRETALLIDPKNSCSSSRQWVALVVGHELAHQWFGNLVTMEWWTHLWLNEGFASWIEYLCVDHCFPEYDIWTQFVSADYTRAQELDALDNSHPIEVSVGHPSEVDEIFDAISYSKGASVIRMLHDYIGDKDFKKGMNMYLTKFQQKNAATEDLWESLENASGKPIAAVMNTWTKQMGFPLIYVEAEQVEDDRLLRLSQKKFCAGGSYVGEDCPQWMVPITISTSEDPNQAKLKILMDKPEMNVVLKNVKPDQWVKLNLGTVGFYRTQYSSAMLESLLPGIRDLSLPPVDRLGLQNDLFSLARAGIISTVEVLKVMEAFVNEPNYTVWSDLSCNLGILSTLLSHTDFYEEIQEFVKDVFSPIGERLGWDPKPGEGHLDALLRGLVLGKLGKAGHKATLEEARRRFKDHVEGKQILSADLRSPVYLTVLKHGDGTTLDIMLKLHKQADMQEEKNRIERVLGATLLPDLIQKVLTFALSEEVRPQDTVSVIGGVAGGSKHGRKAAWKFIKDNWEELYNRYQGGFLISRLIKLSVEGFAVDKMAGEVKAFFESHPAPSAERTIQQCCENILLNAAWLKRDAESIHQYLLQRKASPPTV
active: [1] 0.22 | zotarolimus 0.338
inactive: filanesib -0.056 | idasanutlin -0.072 | alisertib -0.017 | [2] 0.037 | gefitinib -0.026 | [3] 0.066 | lapatinib -0.002 | pictilisib -0.001 | [4] 0.019 | crizotinib -0.14 | [5] 0.122 | [6] -0.039 | duvelisib 0.063 | gandotinib -0.03 | tozasertib -0.066 | [7] -0.012 | doramapimod 0.013 | ispinesib 0.082

NUDT16 (UniProt Q96DE0)
Chain of UniProt Q96DE0 (Q96DE0 whole entry, looked up): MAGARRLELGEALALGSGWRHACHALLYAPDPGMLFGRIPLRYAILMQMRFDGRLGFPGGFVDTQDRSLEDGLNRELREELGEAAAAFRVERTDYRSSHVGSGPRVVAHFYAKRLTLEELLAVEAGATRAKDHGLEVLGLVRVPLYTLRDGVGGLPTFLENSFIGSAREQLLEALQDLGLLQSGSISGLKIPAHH
inactive: [1] -0.033 | filanesib -0.018 | zotarolimus 0.1 | idasanutlin -0.01 | alisertib -0.168 | [2] 0.025 | gefitinib 0.005 | [3] 0.112 | lapatinib 0.054 | pictilisib 0.045 | [4] 0.054 | crizotinib 0.052 | [5] 0.042 | [6] -0.169 | duvelisib 0.045 | gandotinib 0.063 | tozasertib -0.011 | [7] 0 | doramapimod -0.034 | ispinesib 0.067

NIPSNAP2 (UniProt O75323)
Chain of UniProt O75323 (O75323 whole entry, looked up): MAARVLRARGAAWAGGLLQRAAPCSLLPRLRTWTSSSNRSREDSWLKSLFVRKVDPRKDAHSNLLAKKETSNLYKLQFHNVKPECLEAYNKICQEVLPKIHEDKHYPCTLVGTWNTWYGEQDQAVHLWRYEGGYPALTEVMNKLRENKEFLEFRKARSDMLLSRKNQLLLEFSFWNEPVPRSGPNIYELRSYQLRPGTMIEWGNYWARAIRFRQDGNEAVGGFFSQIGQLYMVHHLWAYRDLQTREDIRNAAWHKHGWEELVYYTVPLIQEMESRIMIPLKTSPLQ
inactive: [1] 0.074 | filanesib -0.065 | zotarolimus 0.008 | idasanutlin -0.022 | alisertib 0.003 | [2] 0.007 | gefitinib 0.045 | [3] -0.038 | pictilisib 0.079 | [4] -0.014 | crizotinib 0.083 | [5] 0.068 | [6] -0.041 | duvelisib 0.019 | gandotinib 0.057 | tozasertib -0.084 | [7] 0.105 | doramapimod -0.106 | ispinesib 0.162
active: lapatinib 0.224

Reference: the supplement of paper PMC10849652
